Screening results deposited in PubChem BioAssay by National Center for Advancing Translational Sciences (NCATS).
The list is not random: actives were taken first. Their share in the collection is about 2.4%.
D2 PAM-1: positive allosteric modulators of human D2 dopamine receptor | potentiation, % (concentration not given with the values) | DiscoveRx D2 beta-arrestin cells, luminescence, 90 min; 100% = 57 uM dopamine signal | 360,000 tested, 0.23% active | P14416 | AID 624464; in the data active means potentiation above about 50%
Target sequence (P14416 whole entry, looked up): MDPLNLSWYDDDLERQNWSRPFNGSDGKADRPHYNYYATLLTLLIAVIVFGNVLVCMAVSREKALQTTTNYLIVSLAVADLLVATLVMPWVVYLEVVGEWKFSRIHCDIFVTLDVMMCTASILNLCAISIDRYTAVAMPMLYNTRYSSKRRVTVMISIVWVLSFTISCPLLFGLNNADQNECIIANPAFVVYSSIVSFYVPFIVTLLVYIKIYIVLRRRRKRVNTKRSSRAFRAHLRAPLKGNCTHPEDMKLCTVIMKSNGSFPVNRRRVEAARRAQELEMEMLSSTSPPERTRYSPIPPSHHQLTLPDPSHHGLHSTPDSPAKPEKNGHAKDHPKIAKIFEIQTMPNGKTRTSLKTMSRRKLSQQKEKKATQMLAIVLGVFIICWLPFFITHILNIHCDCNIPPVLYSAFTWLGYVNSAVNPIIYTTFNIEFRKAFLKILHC
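D2 cells co-treated with compound plus 50 nM dopamine (EC20) for 90 min at 37 deg C to detect potentiation. Beta-arrestin recruitment was read as enzyme-fragment luminescence after 1 h at ambient temperature. Full response was set by 57 uM dopamine.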
D2 ag-1: agonists of human D2 dopamine receptor | 340,000 tested, 0.53% active | activation, % at 2 µM | AID 485358 | HEK293 T-REx D2 cells, calcium flux agonist mode | P14416;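 active means activation over 3 SD above normal in the single-dose calcium agonist read, cut at about 30% in these data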; further: 0% is about no effect
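Agonism is scored from calcium flux in a force-coupled, inducible HEK293 cell line expressing D2, read kinetically for 180 s after compound addition against dopamine controls.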
D2 PAM-2: positively modulates the human D2 dopamine receptor allosterically; P14416; HEK293 T-REx D2, calcium flux, EC20 dopamine potentiation; 340,000 tested, 0.34% active; potentiation, % at 10 µM;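 active means potentiation over 3 SD above the plate norm, cut at about 30% in these data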; further: 0% is about no effect
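Tetracycline-induced HEK293 T-REx cells force-coupled to calcium signalling expressed D2; compounds were pin-added after a 10 s baseline, read kinetically 180 s, then an EC20 dopamine challenge followed with a further 180 s calcium read.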
D2 antag: antagonizes the human D2 dopamine receptor; P14416; HEK293 TREx D2 cells, calcium flux, dopamine EC80; inhibition, % at 10 µM; 340,000 tested, 2% active; AID 485344; in the data active means inhibition above about 30%; inactive means below that, where a call was filed; further: 0% is about no effect
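Cells plated overnight at 30 C with tetracycline; no-wash calcium dye, 30–90 min RT; 10 s baseline; compound pinned; 180 s read; EC80 dopamine added; another 180 s read.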
D2 ag-2: human D2 receptor agonism in beta-arrestin assay | 360,000 tested, 0.084% active | activation, % (concentration not given with the values) | DiscoveRx PathHunter D2 beta-arrestin, luminescence, 90 min; 100% = 57 uM dopamine signal | P14416; in the data active means activation above about 40%
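Agonist mode: compounds alone added to overnight-plated D2 PathHunter cells for 90 min at 37 C, with 57 uM final dopamine (EC100) defining full response. Beta-arrestin recruitment detected by chemiluminescent reagent, read after 1 h at ambient temperature.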
An asterisk follows results filed as active; ? = inconclusive; . = not tested or not shown.

SMILES	D2 PAM-1	D2 ag-1	D2 PAM-2	D2 antag	D2 ag-2
COc1ccc(CN(C)CC(O)COC(c2ccc(OC)cc2)c2ccc(OC)cc2)cc1 (centres undefined)	-7	1	-4	39*	1
COc1ccc(OCCCC(=O)Nc2ccc(OC)c(S(=O)(=O)N3CCOCC3)c2)cc1	0	0	12	8	7
CC1CCCC(NC(=O)CSc2ncccc2C(=O)O)C1C (centres undefined)	-9	1	-3	-5	-2
O=C(/C=C/c1ccco1)Nc1cc(Cl)ccc1C(=O)O	-18	-2	8	34*	0
COc1ccc(C(c2nnnn2C2CCCC2)N2CCc3ccccc3C2)cc1OC (centres undefined)	-8	0	9	26	-4
NC1=C(Cl)C(=O)c2ccccc2C1=O	51*	.	.	.	10
O=c1cc2nc(-c3cccs3)nc(SCCOc3ccc(Cl)cc3)n2[nH]1	.	0	.	.	.
O=C(/C=C/c1ccco1)Nc1sc2c(c1C(=O)O)CCC2	-8	-1	-4	-5	-2
CNC(=O)c1nnc(Cc2ccc(F)cc2)o1	-2	-1	0	58*	-5
CN(Cc1ccc(F)cc1)C(=O)c1ccc(NS(=O)(=O)c2ccc3[nH]c(=O)[nH]c3c2)cc1	-5	.	.	.	-1
CCN1C=C(Cc2ccccc2C)C2=C(C1)C(c1ccccc1C)C(C#N)=C(N)O2 (centres undefined)	-34	.	0	.	0
Cc1ccc(S(=O)(=O)N2CCOC2CNC(=O)C(=O)NCc2cccnc2)cc1 (centres undefined)	1	0	-1	10	0
Cc1ccc(Cl)cc1OCC(=O)NCCOC(=O)Nc1sc(=S)n(C)c1C	-5	-1	-9	9	1
Cc1oc(-c2cccs2)nc1CN1CC[C@@](O)(c2ccccc2)[C@H]2CCCC[C@@H]21	-14	0	-9	14	-1
C/C(=N\NC(=O)c1c(Cl)c(C)nn1C)c1cccc(NC(=O)c2cccc(F)c2)c1	-22	0	-16	49*	-4
Cc1ccc(-c2nnc(SCC(=O)N/N=C/c3c(C)nn(-c4ccccc4)c3C)n2-c2ccc(C)cc2)cc1	14	-1	-5	-3	-4
CC(C)c1nnc(NC(=O)CC23CC4CC(CC(C4)C2)C3)s1	-2	4	2	36*	-7
O=C(NCCC(=O)N1CCN(c2ccccn2)CC1)c1ccc(Br)cc1	-9	-1	-14	58*	-3
COc1ccc(OC)c(NC(=O)NCCN2CCN(c3ccccc3)CC2)c1	-17	0	16	-5	1
Nc1nonc1-c1nc2ccccc2n1CC(=O)Nc1ccc(F)cc1	.	5	9	.	.
CN(C)c1ccc(/C=C2\SC(=S)N(Nc3ncc(C(F)(F)F)cc3Cl)C2=O)cc1	-23	45*	-3	-19	-6
Cc1ccc(C)c(Cn2nc(-c3cc(C)ccc3C)ccc2=O)c1	-10	1	-3	35*	-1
O=C(NCc1nc2ccccc2[nH]1)C1=C[C@H](C2CC2)C[C@H](OCc2ccc(CO)cc2)O1	-14	1	2	40*	-2
Cn1nnc(NC(=O)CSc2ccc(Cl)cc2)n1	-5	0	8	40*	-1
COc1ccc(OC)c2sc(N3CCCCC3)nc12	-12	2	.	0	-3
SMILES	D2 PAM-1	D2 ag-1	D2 PAM-2	D2 antag	D2 ag-2
COCCN(CC(=O)Nc1cccc(C)c1C)C(=O)c1ccc2ccccc2n1	-8	0	7	25	-2
COc1cc(NC(=O)c2ccco2)ccc1NC(=O)C(C)C	3	0	-30	8	1
O=C(CCc1ccc(Oc2cc([N+](=O)[O-])cc([N+](=O)[O-])c2)cc1)N1CCCCC1	58*	-1	9	-21	?
CN(C)c1ccnc(-n2cccc2/C=N/OCc2cccc(F)c2)c1C#N	-10	0	3	18	0
O=C(Cc1cccc(NC(=O)C2CCN(C(=O)C3CCC3)CC2)c1)Nc1cccc(C(=O)N2CCCCC2)c1	-1	.	.	.	1
O=C(Cc1ccccc1)N1CCN(C(=O)c2cccs2)CC1	-10	1	9	-5	0
CCCC1C2CN(C(C)=O)CC=C2C(C#N)=C(N)C1(C#N)C#N (centres undefined)	-21	0	-2	16	-4
Cc1ccc(C(=O)N/C(=C\c2ccco2)C(=O)NCCCn2ccnc2)cc1	-4	1	0	-15	-5
COc1ccc(-c2oc3cccnc3c2/C=C/c2ccc(OC)c(OC)c2)cc1	9	1	-3	30*	-1
Cc1cc(OCC(=O)NC2CCN(Cc3ccccc3)CC2)c2c(C)cc(=O)oc2c1	-39	0	-22	54*	-2
Cc1ccccc1C(=O)NCCNC(=O)c1ccccn1	-8	3	0	-3	-5
O=C1c2ccccc2C(=O)N1CCc1nc2ccccc2c(=O)n1Cc1ccco1	4	1	1	40*	-3
Cc1nc2ccccc2c2oc(C(=O)N3CC(C)CC(C)C3)cc12 (centres undefined)	-3	-1	31*	4	0
O=C(c1ccc2c(c1)OCO2)N1CCC2(CC1)Oc1ccc(Cl)cc1C(=O)C21CC(c2ccccc2)=NO1 (centres undefined)	-11	1	7	42*	-2
C/C(=N\Nc1ncnc2sc(C)c(C)c12)c1ccccn1	20	46*	10	-19	-4
COc1ccc(C(C)=O)cc1COC(=O)c1ccc(S(=O)(=O)N2CCOCC2)cc1	1	0	13	-15	2
O=C(NCc1ccco1)C1CCCN1C(=O)Nc1cccc(Cl)c1 (centres undefined)	4	-2	-10	56*	-3
COc1ccc(CN2Cc3cccc4c3[C@@H](CC2=O)[C@H](O)[C@H](O)C4)cc1	0	0	-4	-18	-1
Cc1cc(NS(=O)(=O)c2ccc(NC(=O)c3ccc(Cl)cc3[N+](=O)[O-])cc2)no1	?	1	-1	41*	-5
O=C(CCN1C(=O)CSc2ccccc21)Nc1ccc(OC(F)(F)F)cc1	-4	0	-17	51*	-1
CCN1C(=O)C(CC(=O)Nc2ccc(Cl)cc2)N(NC(=O)c2ccncc2)C1=S (centres undefined)	-13	0	-9	31*	-7
O=C1C2CCCN2C(c2ccccc2)N1c1nccs1 (centres undefined)	-1	0	1	67*	-1
CCN1CCCC1CNC(=O)c1cc2ccc(OC)cc2[nH]1 (centres undefined)	-25	0	0	9	-3
Cc1sc2nc3ccc(N4CCCCC4)nn3c(=O)c2c1C	-2	1	-9	37*	-12
CC(C)c1ccccc1NC(=S)N1CCN(Cc2ccc3c(c2)OCO3)CC1	-15	2	-23	33*	-4
